Structures are written as SMILES. Compounds without any hit were thinned out: in the full panel of roughly 83,000, 20% have a hit.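 Negative percent growth values reflect cell death: -40 means 40% of the cells present at the start died, and -100 means all died.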 Unmarked numbers belong to inactive results. Activity calls are given as the source filed them. Rule for the calls: active = growth percent below 10; inactive = the rest.

What all share (test): NCI-60 one-dose screen, 48 h (100 = growth as untreated, 0 = no growth, -100 = all killed)
Common to all, as to conditions: 10 µM unless noted

For assay [1], the system named is NCI-H23 lung.
In assay [2] the test system is NCI-H226 lung.
Assay [3] deals with NCI-H322M lung.
Assay [4] concerns HOP-62 NSCLC.
In assay [5] the test system is NCI-H460 lung.
Assay [6] concerns HOP-92 NSCLC.
Assay [7] deals with NCI-H522 lung.
Assay [8] deals with A549/ATCC NSCLC.
The test system of assay [9] is 786-0 renal.
The subject of assay [10] is COLO 205 colon.
Assay [11] concerns DU-145 prostate.
Assay [12] concerns K-562 leukemia.
For assay [13], the system named is MALME-3M melanoma.
In assay [14] the test system is MDA-MB-231 breast.
In assay [15] the test system is RXF 393 renal.
The test system of assay [16] is SF-268 CNS.
Assay [17] deals with SF-295 CNS.
The test system of assay [18] is SF-539 CNS.
Assay [19] has as its system UACC-257 melanoma.
For assay [20], the system named is M14 melanoma.

Turning to `COc1cccc(-c2nc3occn3c2-c2ccnc(NCCNS(=O)(=O)c3cccc4ccccc34)n2)c1`, the growth is 103% in [1]; 99.6% in assay [2]; 104% in assay [3]; 103% in assay [4]; 101% in assay [5]; 122% in assay [6]. For the same compound, the growth was 102% in assay [7]; 105% in assay [8]; 97.8% in assay [9]; 96% in [10]; 107% in [11]; 95.1% in [12]. Moreover, the growth in [13] was 111%; in [14], 112%; in assay [15], 102%; in assay [16], 96.8%; in assay [17], 106%; in assay [18], 109%. The growth in assay [19] was 104%; in assay [20], 117%.

On to `COC(=O)CNC(=O)[C@]12CCC(C)(C)C[C@H]1C1=CC[C@@H]3[C@@]4(C)Cc5c([nH]c6ccccc56)C(C)(C)[C@@H]4CC[C@@]3(C)[C@]1(C)CC2`, for which the growth is 92.9% in assay [1]; 83.5% in [2]; 91.6% in [3]; 87.8% in assay [4]; 87.7% in [5]; 101% in assay [6]. The growth is 80.5% in [7]; 50.4% in assay [8]; 91.6% in assay [9]; 87% in [10]; 97.6% in [11]; 59.3% in assay [12]. Further, the growth is 92.2% in assay [13]; 93.9% in [14]; 94.2% in assay [15]; 84.4% in assay [16]; 84.7% in [17]; 102% in [18]. Also, the growth in [19] was 78.8%; in assay [20], 104%.

With `CCC(CC)NCC(C)(C)O`, the growth was 97.7% in assay [1]; 109% in assay [2]; 94% in [3]; 119% in assay [4]; 103% in [5]; 105% in assay [6]. Moreover, the growth in assay [7] was 105%; in assay [8], 102%; in assay [9], 107%; in assay [10], 120%; in [11], 106%; in [12], 102%. For the same compound, the growth is 113% in assay [13]; 102% in assay [14]; 117% in assay [15]; 109% in [16]; 103% in assay [17]; 111% in assay [18]. Besides, the growth in [19] is 106%; in assay [20] it was 97%.

Consider `CC(C)(C)CC(C)(C)n1nnnc1C(NC12CC3CC(CC(C3)C1)C2)c1ccccc1` (stereo not given), for which the growth was 90.8% in [1]; 84.2% in assay [2]; 105% in [3]; 101% in assay [4]; 94.5% in assay [5]; 87% in [6]. Moreover, the growth was 74% in assay [7]; 80.7% in assay [8]; 86.3% in [9]; 122% in [10]; 96.5% in assay [11]; 73.1% in assay [12]. For the same compound, the growth in assay [13] is 99.2%; in assay [14], 81.4%; in assay [15] it was 85.9%; in [16] it was 83.3%; in [17] it was 75.9%; in [18], 95.7%. In addition, the growth is 89.1% in assay [19] and 82.8% in [20].

In the case of `Cn1c2ccccc2c2c3c(c4c5ccccc5n(C)c4c21)C(=O)OC3`, the growth in assay [1] was 97.6%; in assay [2] it was 80.9%; in assay [3] it was 87.6%; in assay [4] it was 90.8%; in assay [5], 97.6%; in assay [6] it was 95.6%. Also, the growth in assay [7] is 88.8%; in [8] it was 104%; in assay [9], 102%; in assay [10] it was 107%; in assay [11], 104%; in [12], 94.2%. The growth was 109% in assay [13]; 76.2% in [14]; 101% in assay [15]; 91.1% in assay [16]; 107% in assay [17]; 96.6% in [18]. Also, the growth in [19] was 109%; in assay [20] it was 103%.

Turning to `Nc1c(C(=O)Nc2ccnc3ccccc23)sc2nc3c(cc12)CN(Cc1ccccc1)CC3`, the growth in assay [1] was 70.3%; in [2], 53.1%; in assay [3] it was 90.3%; in assay [4], 111%; in assay [5], 87.4%; in [6], 66.7%. Moreover, the growth in assay [7] is 70.1%; in assay [8], 85.1%; in assay [9], 66.3%; in assay [10] it was 97.3%; in assay [11], 85.6%; in assay [12] it was 38.5%. Besides, the growth in assay [13] was 96%; in assay [14] it was 67.7%; in assay [15], 96.1%; in assay [16] it was 87.8%; in assay [17], 75.2%; in assay [18], 99.1%. Moreover, the growth is 78.8% in assay [19] and 41.9% in assay [20].

In the case of `CCCOc1ccc(/C=N/Nc2cc(C)nc3ccc(Cl)cc23)cc1`, the growth is 75.9% in [1]; 88.3% in assay [2]; 62.1% in assay [3]; 75.2% in assay [4]; -37.5% (active) in assay [5]; 69.2% in [6]. Further, the growth was 86.9% in [7]; 36.9% in assay [8]; -86.4% (active) in assay [9]; -80.7% (active) in assay [10]; 24.2% in assay [11]; -37% (active) in assay [12]. In addition, the growth is -59% (active) in [13]; 60.1% in [14]; -18.9% (active) in assay [15]; 83.8% in assay [16]; -74.3% (active) in assay [17]; -62.6% (active) in assay [18]. Also, the growth in [19] was 89.8%; in [20] it was -29.8% (active).

Source of the values: PubChem BioAssay (NCI).
